PubChem BioAssay AID1159580 (chemical genetic matrix, 2015)
Screen size: about 5,500 compounds; about 2,000 (36%) were called active. Another 18% or so got no clear call; they are omitted. Some of the results follow. A number with no mark means an inactive call. Cut-off read from the data, not from the text of the source: active = normalized growth mostly below about 0.91 (no sharp cut-off); inconclusive = no clear call, values can overlap the other calls; inactive = mostly above about 0.92.

Assay: chemical genetic growth profiling, strain panel (AID 1159580);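 note: tested at 20 µM; growth read once vehicle control cultures reached saturation at 30 °C; 1 = growth at the plate median or of vehicle wells; lower values mean less growth of the strain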
Details: S. cerevisiae deletion strains, growth OD
[1] = locus YAR019C, strain CDC15, hits give low values
[2] = locus YBL105C, strain PKC1, hits give low values
[3] = locus YBR135W, strain CKS1, hits give low values
[4] = locus YBR136W, strain MEC1, hits give low values
[5] = locus YBR160W, strain CDC28, hits give low values
[6] = locus YDL017W, strain CDC7, hits give low values
[7] = locus YDL028C, strain MPS1, hits give low values
[8] = locus YDL101C, strain DUN1, hits give low values
[9] = locus YDL108W, strain KIN28, hits give low values
[10] = locus YDL132W, strain cdc53, hits give low values
[11] = locus YDL214C, strain PRR2, hits give low values
[12] = locus YDR052C, strain DBF4, hits give low values
[13] = locus YDR054C, strain cdc34, hits give low values
[14] = locus YDR226W, strain ADK1, hits give low values
[15] = locus YDR477W, strain SNF1, hits give low values
[16] = locus YER123W, strain YCK3, hits give low values
[17] = locus YER133W, strain GLC7, hits give low values
[18] = locus YFL009W, strain cdc4, hits give low values
[19] = locus YFL029C, strain CAK1, hits give low values
[20] = locus YFR003C, strain YPI1, hits give low values
[21] = locus YFR019W, strain FAB1, hits give low values
[22] = locus YFR028C, strain CDC14, hits give low values
[23] = locus YGR040W, strain KSS1, hits give low values
[24] = locus YGR052W, strain FMP48, hits give low values
[25] = locus YGR092W, strain DBF2, hits give low values
[26] = locus YHR030C, strain SLT2, hits give low values
[27] = locus YHR079C, strain IRE1, hits give low values
[28] = locus YHR082C, strain KSP1, hits give low values
[29] = locus YHR205W, strain SCH9, hits give low values
[30] = locus YIL147C, strain SLN1, hits give low values
[31] = locus YJL095W, strain BCK1, hits give low values
[32] = locus YJL128C, strain PBS2, hits give low values
[33] = locus YJL157C, strain FAR1, hits give low values
[34] = locus YJR016C, strain ILV3, hits give low values
[35] = locus YJR066W, strain TOR1 (second series), hits give low values
[36] = locus YJR066W, strain TOR1, hits give low values
[37] = locus YKL048C, strain ELM1, hits give low values
[38] = locus YKL067W, strain YNK1, hits give low values
[39] = locus YKL101W, strain HSL1, hits give low values
[40] = locus YKL193C, strain SDS22, hits give low values
[41] = locus YKL203C, strain TOR2, hits give low values
[42] = locus YLR113W, strain HOG1, hits give low values
[43] = locus YLR133W, strain CKI1, hits give low values
[44] = locus YLR403W, strain SFP1, hits give low values
[45] = locus YML070W, strain DAK1, hits give low values
[46] = locus YMR001C, strain CDC5, hits give low values
[47] = locus YMR205C, strain PFK2 (second series), hits give low values
[48] = locus YMR277W, strain FCP1, hits give low values
[49] = locus YNL006W, strain LST8, hits give low values
[50] = locus YNL020C, strain ARK1, hits give low values
[51] = locus YNL161W, strain CBK1, hits give low values
[52] = locus YNL183C, strain NPR1, hits give low values
[53] = locus YNL207W, strain RIO2, hits give low values
[54] = locus YNL222W, strain SSU72, hits give low values
[55] = locus YNL307C, strain MCK1 (second series), hits give low values
[56] = locus YOL078W, strain AVO1, hits give low values
[57] = locus YOL136C, strain PFK27, hits give low values
[58] = locus YOR061W, strain CKA2, hits give low values
[59] = locus YOR119C, strain RIO1, hits give low values
[60] = locus YOR231W, strain MKK1, hits give low values
[61] = locus YOR329C, strain SCD5, hits give low values
[62] = locus YPL031C, strain PHO85, hits give low values
[63] = locus YPL153C, strain RAD53, hits give low values
[64] = locus YPL204W, strain HRR25, hits give low values
[65] = locus YPL209C, strain IPL1, hits give low values
[66] = locus YPL256C, strain CLN2, hits give low values
[67] = locus YPR025C, strain CCL1, hits give low values
[68] = locus YPR106W, strain ISR1, hits give low values
[69] = locus YPR111W, strain DBF20, hits give low values
[70] = strain NNK1, hits give low values
[71] = strain TSCII, hits give low values

Work on `Fc1cc(I)ccc1Nc1ccnc2cc(Cl)ccc12` yielded a normalized growth [1] of 0.977, a normalized growth [2] of 0.975 and a normalized growth [3] of 0.981. For the same compound, the normalized growth [4] was 0.989, the normalized growth [5] was 0.978 and the normalized growth [6] was 0.977. The normalized growth [7] was 0.979, the normalized growth [8] was 0.981 and the normalized growth [9] was 0.986. The normalized growth [10] was 0.986, the normalized growth [11] was 0.911 and the normalized growth [12] was 0.968. For the same compound, the normalized growth [13] was 0.974, the normalized growth [14] was 0.993 and the normalized growth [15] was 0.949. The normalized growth [16] was 0.901, the normalized growth [17] was 0.948 and the normalized growth [18] was 0.978. For the same compound, the normalized growth [19] was 0.98, the normalized growth [20] was 0.991 and the normalized growth [21] was 0.943. For the same compound, the normalized growth [22] was 0.981, the normalized growth [23] was 0.918 and the normalized growth [24] was 1.06. For the same compound, the normalized growth [25] was 0.954, the normalized growth [26] was 0.841 (active) and the normalized growth [27] was 1. It also gave a normalized growth [28] of 0.974, a normalized growth [29] of 0.93 and a normalized growth [30] of 0.981. For the same compound, the normalized growth [31] was 0.939, the normalized growth [32] was 0.978 and the normalized growth [33] was 0.954. It also gave a normalized growth [34] of 0.975, a normalized growth [35] of 0.953 and a normalized growth [36] of 0.958. For the same compound, the normalized growth [37] was 0.94, the normalized growth [38] was 0.934 and the normalized growth [39] was 0.932. It also gave a normalized growth [40] of 0.991, a normalized growth [41] of 0.976 and a normalized growth [42] of 0.915. The normalized growth [43] was 0.933, the normalized growth [44] was 0.95 and the normalized growth [45] was 0.933. It also gave a normalized growth [46] of 0.985, a normalized growth [47] of 0.937 and a normalized growth [48] of 0.984. For the same compound, the normalized growth [49] was 0.998, the normalized growth [50] was 0.912 and the normalized growth [51] was 0.983. It also gave a normalized growth [52] of 0.957, a normalized growth [53] of 0.984 and a normalized growth [54] of 0.996. The normalized growth [55] was 0.91, the normalized growth [56] was 0.981 and the normalized growth [57] was 0.925. The normalized growth [58] was 0.966, the normalized growth [59] was 1.02 and the normalized growth [60] was 0.95. It also gave a normalized growth [61] of 0.986, a normalized growth [62] of 0.911 and a normalized growth [63] of 0.923. For the same compound, the normalized growth [64] was 0.912, the normalized growth [65] was 0.983 and the normalized growth [66] was 0.951. It also gave a normalized growth [67] of 0.986, a normalized growth [68] of 0.973 and a normalized growth [69] of 0.972. The normalized growth [70] was 0.973 and the normalized growth [71] was 0.982.
Work on `Cc1ccc(Nc2ccnc3cc(Cl)ccc23)cc1F` yielded a normalized growth [1] of 0.997, a normalized growth [2] of 0.993 and a normalized growth [3] of 0.995. The normalized growth [4] was 0.995, the normalized growth [5] was 0.988 and the normalized growth [6] was 1. It also gave a normalized growth [7] of 0.991, a normalized growth [8] of 0.992 and a normalized growth [9] of 0.995. It also gave a normalized growth [10] of 0.987, a normalized growth [11] of 0.942 and a normalized growth [12] of 0.991. The normalized growth [13] was 0.985, the normalized growth [14] was 0.997 and the normalized growth [15] was 0.946. The normalized growth [16] was 0.918, the normalized growth [17] was 0.96 and the normalized growth [18] was 0.983. The normalized growth [19] was 0.986, the normalized growth [20] was 0.996 and the normalized growth [21] was 0.943. It also gave a normalized growth [22] of 0.989, a normalized growth [23] of 0.945 and a normalized growth [24] of 1.06. The normalized growth [25] was 0.973, the normalized growth [26] was 0.826 (active) and the normalized growth [27] was 0.96. It also gave a normalized growth [28] of 1, a normalized growth [29] of 0.915 and a normalized growth [30] of 0.992. The normalized growth [31] was 0.905, the normalized growth [32] was 0.935 and the normalized growth [33] was 0.965. It also gave a normalized growth [34] of 0.998, a normalized growth [35] of 0.946 and a normalized growth [36] of 0.967. It also gave a normalized growth [37] of 0.943, a normalized growth [38] of 0.937 and a normalized growth [39] of 0.951. For the same compound, the normalized growth [40] was 0.997, the normalized growth [41] was 0.977 and the normalized growth [42] was 0.924. It also gave a normalized growth [43] of 0.94, a normalized growth [44] of 0.951 and a normalized growth [45] of 0.947. The normalized growth [46] was 0.995, the normalized growth [47] was 0.956 and the normalized growth [48] was 0.995. For the same compound, the normalized growth [49] was 1.01, the normalized growth [50] was 0.943 and the normalized growth [51] was 1. For the same compound, the normalized growth [52] was 0.936, the normalized growth [53] was 0.997 and the normalized growth [54] was 1. The normalized growth [55] was 0.918, the normalized growth [56] was 0.997 and the normalized growth [57] was 0.934. For the same compound, the normalized growth [58] was 0.978, the normalized growth [59] was 1.04 and the normalized growth [60] was 0.972. The normalized growth [61] was 0.996, the normalized growth [62] was 0.947 and the normalized growth [63] was 0.938. It also gave a normalized growth [64] of 0.927, a normalized growth [65] of 0.998 and a normalized growth [66] of 0.92. For the same compound, the normalized growth [67] was 0.99, the normalized growth [68] was 0.994 and the normalized growth [69] was 0.976. The normalized growth [70] was 0.981 and the normalized growth [71] was 0.99.
